The whole screen tested about 96,000 compounds, of which about 20,000 (21%) were called active.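 The calls were made as follows: active = CYP2C19 inhibition above a set limit at 5 µM in the primary screen (cut at about 50% in these data); inactive = the rest.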 These entries were drawn from the full list. Non-standard residues stand in square brackets, D forms with d. Residues, ends and D or L forms follow the SMILES beside them. ξ: configuration not given here. ξV = CC(C)C(N)C(=O)O

Cytochrome P450 2C19 (Homo sapiens), sequence (P33261 whole entry, looked up): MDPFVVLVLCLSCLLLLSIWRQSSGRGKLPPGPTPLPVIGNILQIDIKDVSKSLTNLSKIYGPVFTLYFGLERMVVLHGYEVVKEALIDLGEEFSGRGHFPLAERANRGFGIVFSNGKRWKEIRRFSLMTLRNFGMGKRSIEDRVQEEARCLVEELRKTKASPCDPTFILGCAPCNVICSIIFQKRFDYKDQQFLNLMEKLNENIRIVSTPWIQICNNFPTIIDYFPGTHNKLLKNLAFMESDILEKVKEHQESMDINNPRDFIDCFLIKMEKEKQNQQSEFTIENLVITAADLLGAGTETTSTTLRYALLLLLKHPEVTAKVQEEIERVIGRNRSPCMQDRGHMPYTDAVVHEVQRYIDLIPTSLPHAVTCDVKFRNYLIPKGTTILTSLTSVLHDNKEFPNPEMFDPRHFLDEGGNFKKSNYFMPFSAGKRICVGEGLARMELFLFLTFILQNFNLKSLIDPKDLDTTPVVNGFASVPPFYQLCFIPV

This test addresses Cytochrome P450 2C19 (Homo sapiens) (UniProt P33261). Put plainly: blockers of cytochrome P450 2C19 activity – biochemical, luminescence, ADME assay, primary screen (AID 778).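 Also: plate controls were negative control wells for no effect and 2.5 mM tranylcypromine positive control for full effect.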 The following applies: CYP2C19 Supersomes, luciferin-H EGE luminescence, 30 min; at 5 µM; hits give high values.
Turning to `CC1(C)CC(=O)c2sc(N)nc2C1`, the inhibition is 23.6% (inactive). Then `C=CCNc1ncnc2ccc(Br)cc12`, with 20.7% (inactive); and `N#Cc1cccc(CSc2nnc(CCCO)n2-c2ccccc2)c1`, with 8.4% (inactive); and `COc1ccc(N2CCN(Cc3cc(=O)oc4ccc5ccccc5c34)CC2)cc1`, with 12.4% (inactive). Under `CCOc1ccc(Cn2nnc(C(=O)Nc3ccc(OC)cc3OC)c2N)cc1` stands -21.9% (inactive); under `N#Cc1c(C(F)(F)F)cc(-c2ccccc2)nc1SCC(=O)N1CCOCC1`, 0% (inactive); under `Cc1ccc(CNC(=O)CN2CCN(Cc3ccc(Cl)cc3)C2=O)cc1`, 15.1% (inactive). Then `O=C(/C=C/Nc1ccccc1OC(F)(F)F)C(F)(F)F`, with 18% (inactive); and `CCCOc1ccc(C2NC(=O)NC(c3ccccc3)=C2C(C)=O)cc1OCC` (configuration not stated), with 11% (inactive); and `Cc1nc(Nc2ccc3c(c2)OCCO3)c2nnn(Cc3ccccc3Cl)c2n1`, with 83.2% (active).

In the case of `Cc1ccnc(N2CCC(C(=O)NC3CCCCCC3)CC2)n1`, the inhibition was 94.4% (active). Under `O=C1CC(c2cccc(F)c2)C2=C(CCCC2=O)N1` (configuration not stated) stands 8.1% (inactive); under `CCC1(C)Cc2c(sc3[nH]c(=S)n(Cc4ccccc4)c(=O)c23)CO1` (configuration not stated), 9.8% (inactive). Then `Cn1nc(-c2ccc(Cl)cc2)c2cc(C(=O)NCc3ccco3)sc21`, with 24.9% (inactive); and `CN(C)Cc1ccccc1C1(O)c2ccccc2CSc2ccccc21` (configuration not stated), with 67.5% (active). With `O=C(Nc1ccccc1-c1nnn(CC(=O)N2CCN(c3ccccc3)CC2)n1)c1cccs1`, the inhibition is 47.5% (inactive). As to `Cc1onc(-c2ccccc2)c1C(=O)N1CCOCC1`, the inhibition was 1.4% (inactive). Then `Cc1cc(C)cc(N(C(C)C(=O)Nc2c(C)n(C)n(-c3ccccc3)c2=O)S(C)(=O)=O)c1` (configuration not stated), with 62% (active). Under `CCOC(=O)c1c(-n2cnnn2)sc(C)c1C` stands 7.5% (inactive); under `O=C(NCc1ccccn1)c1cnc2sccn2c1=O`, -12.6% (inactive). Then `CCOc1ccc(C(=O)Nc2ccncc2)cc1`, with 97.9% (active); and `N#CC1=C(N)Oc2n[nH]c(CSc3ccccc3)c2C12C(=O)Nc1ccccc12` (configuration not stated), with 0.5% (inactive). Regarding `CCN(CC)S(=O)(=O)c1cc(C(=O)Nc2ccccn2)ccc1C`, the inhibition is 60.7% (active).

Regarding `CC(Oc1ccc(F)cc1F)C(=O)/C=C/N(C)C` (configuration not stated), the inhibition was -6.9% (inactive). Then `CCOc1ccc(Nc2nc(Cc3nnc(SCC(=O)NC4CCCC4)n3C)cs2)cc1`, with 53.4% (active); and `c1ccc(-c2ccnc3nc(-n4cccc4)nn23)cc1`, with 1.1% (inactive). Under `CCCCCCNC(=O)CSc1nccn1Cc1ccccc1` stands 37.7% (inactive). Then `Cc1c(NC(=O)c2coc(=O)c(Br)c2)c(=O)n(-c2ccccc2)n1C`, with -16.3% (inactive); and `CCCCOC(=O)Nc1sc2nc(C)cc(C)c2c1-n1cccc1`, with 9.4% (inactive).

For the molecule `COC(=O)c1c(-c2cccs2)csc1NC(=O)CSc1ncnc2sc(C)c(C)c12`, the inhibition was 16.1% (inactive). Then `Cc1nnc(SCc2nc3ccccc3nc2C)s1`, with 52.6% (active); and `NNC(=O)C1CCCn2c1nc1sc3c(c1c2=O)CCCC3` (configuration not stated), with 12.4% (inactive); and `Cc1nc2nc(C)c(CCC(=O)N3CCN(c4ccccc4)CC3)c(C)n2n1`, with 7.2% (inactive). Under `CCCNS(=O)(=O)c1ccc2c(c1)CCCN2C(C)=O` stands 0.6% (inactive). Then `CCN(CC)CCN1C(=O)C(=O)/C(=C(/O)c2cnn(-c3ccccc3)c2C)C1c1cccs1` (configuration not stated), with -2% (inactive).

Consider `O=C(N/N=C/C=C/c1ccccc1)C1CC1(c1ccccc1)c1ccccc1` (configuration not stated), for which the inhibition is -19.2% (inactive). Then `COc1ccc(C(=O)NC(=S)NNC(=O)CCc2ccccc2)cc1`, with -0.6% (inactive); and `Cc1nc(NC2=NC(C(=O)Nc3ccc(Cl)cc3)CC(=O)N2)nc2ccccc12` (configuration not stated), with 2.5% (inactive); and `CCOc1cc(C(=S)N2CCOCC2)ccc1O`, with 12.3% (inactive). Then `CCOC(=O)c1[nH]c2ccc(OC)cc2c1NC(=O)CCN1CCN(Cc2ccccc2)CC1`, with 32.7% (inactive); and `CC(=O)c1cccc(NC(=O)Nc2ccc(C)cc2)c1`, with -13.3% (inactive). Then `CC(C)C(=O)N1CCN(c2nc(-c3ccccc3)c3c(c2C#N)CC(C)(C)OC3)CC1`, with 95.4% (active); and `COc1ccc(-c2cn(-c3ccc(C)cc3)c(=O)n2CC(=O)Nc2ccc(OC)c(OC)c2)cc1`, with 16.2% (inactive).

`O=C(Nc1ccccc1)c1cccnc1Nc1ccccc1`: the inhibition is 2.2% (inactive). Take `CCOc1ccc(-c2cn(S(=O)(=O)c3cccc4nsnc34)nc2N)cc1`: the inhibition is 3.8% (inactive).

Turning to `O=C(O)c1cccnc1NC1CCCC1`, the inhibition is 6.9% (inactive). Then `O=C(Nc1cccc2ccccc12)c1onc2c1CCCC2`, with 7.1% (inactive); and `O=C(CCc1ccc(S(=O)(=O)N2CCOCC2)cc1)Nc1ccc2ccccc2c1`, with 62.6% (active). Under `Cc1cccc(NC(=O)COc2ccc(Br)cc2C)n1` stands 5% (inactive); under `CCC1CCCCN1CCCNC(=O)Cn1nc(-c2ccccc2)ccc1=O` (configuration not stated), -1.3% (inactive); under `C=C(C)Cn1c(N2CCCC2)nc2c1c(=O)[nH]c(=O)n2C`, -8.1% (inactive).

For `CN(C)c1ccc(CNC2C3CC4CC(C3)CC2C4)cc1` (configuration not stated), the inhibition was 75.5% (active). For the molecule `CCOC(=O)N1CCN(C(=O)CN(c2ccc(C)c(C)c2)S(=O)(=O)c2ccccc2)CC1`, the inhibition is 63.2% (active). Under `Cc1nnc(NCCO)c2ccccc12` stands 7.5% (inactive); under `COC(=O)c1c(-c2ccc(C)cc2)csc1N`, 24.4% (inactive); under `Fc1ccc2nc(N3CCCCC3)sc2c1`, 39.9% (inactive). Take `COC(=O)c1cc(NC(=O)CN2CCC(C(N)=O)(N3CCCCC3)CC2)cc(C(=O)OC)c1`: the inhibition was 14.3% (inactive). Regarding `COC(=O)c1ccc(CN(c2ccccc2OC)S(=O)(=O)c2cccs2)o1`, the inhibition is 98.5% (active). Then `O=C(CSc1n[nH]c(-c2cccnc2)n1)Nc1ccnc2ccccc12`, with 15% (inactive). Take `Cc1cc(N2CCN(Cc3ccc4c(c3)OCO4)CC2)n2ncnc2n1`: the inhibition is 8.7% (inactive). Under `CC(=O)Nc1cccc(NC(=O)c2c(-c3ccccc3)noc2C)c1` stands 67.3% (active); under `COc1cc(OC)cc(C(=O)Nc2ncc3c(n2)CC(C)(C)CC3=O)c1`, 9.1% (inactive). On to `COC(=O)c1[nH]c2ccccc2c1NS(=O)(=O)c1ccc(OC)cc1OC`, for which the inhibition is 89.7% (active). Then `COCCN1Cc2cccc(C(=O)Nc3ccccc3OC)c2C1=O`, with 34.9% (inactive). Under `CNC(=O)n1ccc(C(=O)N2CCCCC2)n1` stands -16.6% (inactive); under `COc1cccc(Nc2nnc(SCC(=O)N3CC(C)OC(C)C3)s2)c1` (configuration not stated), 36% (inactive).

For `O=S(=O)(Cc1cc(Sc2ccccc2)nc(-c2ccccc2)n1)c1ccccc1`, the inhibition was 50.5% (active). Under `COc1ccc2nc(NC(=O)c3ccc(Br)s3)sc2c1` stands 6.2% (inactive); under `COC(=O)c1ccccc1NC(=O)c1cncc(Br)c1`, 30.8% (inactive). Then `O=C(c1c(Cl)nc2sccn12)N1CCCc2ccccc21`, with 91.5% (active). Then `O=C(NCc1ccc2c(c1)OCO2)c1ccc2c(c1)C(=O)N(CC1CCCO1)C2=O` (configuration not stated), with -1.9% (inactive); and `O=C(OCCO)c1cc(Cl)c(C(=O)OCCO)cc1Cl`, with 15.6% (inactive); and `c1ccc(-c2cn3c(n2)CCc2ccc4cccnc4c2-3)cc1`, with 15.9% (inactive). Consider `CCN(CC)c1ccc2cc(C(=O)O)c(=O)oc2c1`, for which the inhibition is -13.2% (inactive). For `COc1ccc(CCNC(=O)CN2CCC(n3nnc4cc(F)ccc43)CC2)cc1OC`, the inhibition is 22.7% (inactive). Then `CC(C)(C)NC(=O)COc1ccc(CNc2ccc3[nH]c(=O)[nH]c3c2)cc1`, with 11.8% (inactive); and `Cn1c(C(=O)NCCCN2CCCCC2)cc2sccc21`, with 5.3% (inactive). Then `CCOC(=O)c1c(NC(=O)CSc2nnc(CN3CCOCC3)n2C)sc2c1CCCC2`, with 48.7% (inactive); and `CN(C)Cc1c(O)ccc2occ(C(O)c3ccccc3)c12` (configuration not stated), with 70.5% (active); and `O=C(O)c1cnn2c(C(F)(F)F)cc(-c3ccccc3)nc12`, with 20.2% (inactive). Under `O=C(CN(Cc1ccccc1)C(=O)c1ccc2c(c1)OCCO2)NCc1ccc2c(c1)OCO2` stands 29.2% (inactive); under `COC(=O)CNC(=O)c1ccc2c(c1)S(=O)(=O)c1ccccc1C2=O`, -4.3% (inactive).

As to `CCCC(=O)Nc1ccc(Cl)c(NC(=O)c2ccc(Br)o2)c1`, the inhibition is 12.5% (inactive).

For `Cc1cccc(C(=O)NCCCN2CCCC2=O)c1`, the inhibition is 21.8% (inactive). For the molecule `O=C(Nc1ccc2c(c1)nc1n2CCCCC1)c1cc(S(=O)(=O)N2CCOCC2)ccc1Cl`, the inhibition was 25.7% (inactive). As for `CCOc1[nH]n(-c2ccc(Cl)cc2)c(=O)c1C=Nc1ccc(O)cc1`, the inhibition was 13.5% (inactive).

For `Cc1csc(NC(=O)CN2CCCCCC2)n1`, the inhibition is 22.8% (inactive). Under `COCc1cc(C)nc(Nc2cc(C)ccc2C)c1C#N` stands 19.8% (inactive). Under `Cc1ccc(-c2nc3ccccc3[nH]2)cc1N` stands 47% (inactive).

Regarding `CSc1cc(C)n(-c2ccccc2C)c(=S)c1C(C)=O`, the inhibition is -14.7% (inactive). Then `O=S(=O)(c1ccc(Br)cc1)n1ccc2ccccc21`, with 66.4% (active); and `COc1ccc(CCNC(=O)c2cc(-c3ccc4c(c3)OCO4)on2)cc1OC`, with -2.7% (inactive); and `O=C1CSC(c2cccc(F)c2)N1c1ccccc1F` (configuration not stated), with 32.9% (inactive). For `COc1ccccc1N1CCN(C(=O)CN(Cc2ccc(Cl)cc2)S(C)(=O)=O)CC1`, the inhibition was 34% (inactive).

With `CC(C(=O)Nc1ccc(F)c(F)c1F)N1CCCCCC1` (configuration not stated), the inhibition is 64.6% (active). Then `O=C1c2ccccc2C(=O)c2c1cccc2N1CCN(CCO)CC1`, with 1.4% (inactive). For the molecule `CC(=O)NC(C(=O)NCC(N)=O)C(C)C` (configuration not stated) (Ac-[ξV]-Gly-NH2), the inhibition was -4% (inactive).

The values are drawn from PubChem BioAssay AID778 (Sanford-Burnham Center for Chemical Genomics, 2007).
